From PubChem BioAssay
The list is not random: actives were taken first. Their share in the collection is about 7%.
PI5P4K alpha inh: inhibitors of human PI5P4K alpha; PI5P4Kalpha enzyme, ADP-Glo luminescence, 60 min; hits give low values; max response, %; AID 652105; P48426; 1.2% of 330,000 active; active = max response of -50% or lower; inconclusive = between -30% and -50%; inactive = -30% or higher; also: value at the top dose of about 77 µM; % is scaled to controls: 0 for no effect and ±100 for the full control effect
Target sequence (P48426 whole entry, looked up): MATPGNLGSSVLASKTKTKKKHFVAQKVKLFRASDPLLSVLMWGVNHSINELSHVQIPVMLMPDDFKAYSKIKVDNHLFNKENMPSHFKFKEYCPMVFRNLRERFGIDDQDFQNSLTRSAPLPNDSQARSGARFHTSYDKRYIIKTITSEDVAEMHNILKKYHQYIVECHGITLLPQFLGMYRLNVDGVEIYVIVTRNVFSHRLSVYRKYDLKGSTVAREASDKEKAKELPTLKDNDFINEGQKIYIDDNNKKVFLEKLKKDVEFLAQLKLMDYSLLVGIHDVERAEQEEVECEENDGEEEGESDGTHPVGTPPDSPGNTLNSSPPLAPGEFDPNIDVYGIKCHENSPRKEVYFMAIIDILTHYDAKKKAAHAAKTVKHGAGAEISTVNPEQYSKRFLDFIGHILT
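qHTS, 1536-well: enzyme/substrate mix, compound by pin tool, 5 microM ATP final; RT 60 min; ADP-Glo reagents 1 (45 min) then 2 (30 min); luminescence.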
KAT2A inh: GCN5L2 (KAT2A) acetyltransferase inhibition. Q92830. GCN5L2 HAT assay, ThioGlo1 CoA-SH fluorescence. Potency, µM (series often up to 58.9 µM), for the others: at the top dose activity change, negative = inhibition, actives largely listed as inhibitors. 0.21% of 390,000 active. AID 504327; also: potency is read from the fitted curve at half-maximal effect; % is scaled to controls: 0 for no effect and ±100 for the full control effect
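Enzyme at 20nM final was mixed with library compounds for 15 min at room temperature. Peptide H3(1-25) at 75uM, acetyl-CoA at 70uM and ThioGlo1 at 50uM were then added. Plates were read immediately and after 20 min (Ex340nm/Em540nm).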
PLK1 PBD block: PLK1 (human) polo-box domain binding inhibition | P53350 | Plk1 PBD binding of FITC phosphopeptide, fluorescence polarization | Potency, µM, for the others: max response, negative = inhibition, usual class: inhibitors | 2.8% of 360,000 active; also: potency is read from the fitted curve at half-maximal effect; series mostly up to about 57 µM; % is scaled to controls: 0 for no effect and ±100 for the full control effect; nearly all actives have a fitted effect of over 65% in size
BAZ2B inh: BAZ2B (human) inhibition; Q9UIF8; AlphaScreen BAZ2B-H3K14Ac peptide displacement; Potency, µM (doses to about 114 µM), for inactives: at the top dose activity change, negative = inhibition, hits mostly inhibitors; 4.4% of 360,000 active; AID 504333; also: potency is read from the fitted curve at half-maximal effect; % is scaled to controls: 0 for no effect and ±100 for the full control effect; nearly all actives have a fitted effect of over 60% in size
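AlphaScreen displacement of biotin-H3(5-23)K14Ac peptide (50 nM final) from BAZ2B (50 nM final) in PBS pH 7.4, 0.01% Tween-20; complex preformed 30 min RT, then compounds (top 110 uM) 30 min RT, beads 20 min dark.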
JMJD2A Tudor: blocks the human JMJD2A Tudor domain. AlphaScreen JMJD2A-Tudor / H3K4me3 peptide binding. AID 504339. 4.4% of 390,000 active. Potency, µM (titrated, usually from 114 µM), inactives show at the top dose activity change, negative = inhibition, usual class: inhibitors. O75164; also: potency is read from the fitted curve at half-maximal effect; % is scaled to controls: 0 for no effect and ±100 for the full control effect; nearly all actives have a fitted effect of over 50% in size
HP1b chromo inh: blocks HP1-beta chromodomain binding to methylated histone tails. P83916. AID 540317. 0.56% of 390,000 active. AlphaScreen HP1-beta / biotin-H3K9me3 peptide binding. Potency, µM (doses to about 114 µM), without a hit: top-dose activity change, negative = inhibition, usual class: inhibitors; also: potency is read from the fitted curve at half-maximal effect; nearly all actives have a fitted effect of over 70% in size
Target sequence (P83916 whole entry, looked up): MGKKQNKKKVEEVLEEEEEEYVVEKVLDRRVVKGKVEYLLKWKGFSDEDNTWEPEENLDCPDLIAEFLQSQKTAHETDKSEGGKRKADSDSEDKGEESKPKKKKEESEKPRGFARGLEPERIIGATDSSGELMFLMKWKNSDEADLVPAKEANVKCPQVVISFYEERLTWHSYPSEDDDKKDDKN
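AlphaScreen: HP1-beta (50 nM) preformed 30 min with biotin-H3(1-18)K9me3 peptide (50 nM) in PBS pH 7.4, 0.01% Tween-20. Compound added for 30 min at RT, then streptavidin donor/nickel chelate acceptor beads (10 ug/mL) for 30 min.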
Starred values were filed as active, the others as inactive; u = inconclusive; x = no result given; [ ] = another dose, or the depositor's remark. Unless noted, calls follow the shape of the dose curve; as a rule, active = well fitted curve in the direction sought with a large enough effect; inconclusive = small, poorly fitted or top-dose-only effect, or another doubt; inactive = no such curve, though single readings can be large; an effect the other way counts as inactive or inconclusive.

SMILES	PI5P4K alpha inh	KAT2A inh	PLK1 PBD block	BAZ2B inh	JMJD2A Tudor	HP1b chromo inh
O=C(NNC(=O)C12CC3CC(CC(Cl)(C3)C1)C2)c1csc(N2CCOCC2)n1	4.7	1.1%	-8.2%	-1.3%	4.8%	25.4%[57 µM]
COc1cc(-c2nc3ccc(C)cn3c2Nc2ccc(Cl)cc2)ccc1O	x	-11.9%	x	-31.7%	u	-16.4%
O=C(Cn1cnc2sc3c(c2c1=O)CCCC3)NCC(=O)Nc1c(F)cc(F)cc1Br	-5.9	0.7%	29.9µM*	-5.3%	u	1.5%
Cc1ccccc1S(=O)(=O)N1[C@@H](c2ccc(Br)cc2)C(C(=O)O)=CC[C@H]1c1ccc(Cl)cc1	-3.4	u	21.2µM*	x	-23.3%	47.6%
COc1cccc(/C=N/NC(=O)c2cnccn2)c1OC	-3.2	-4.4%	-1.7%	-4.0%	20µM*	18.3%
Cc1cc(C)c(C(=O)CSc2n[nH]c(-c3ccncc3)n2)c(C)c1	5.3	-11.4%	-13.0%	-10.3%	-10.5%[57.1 µM]	35.4%
OCCN1CCOCCN(CCO)CCOCC1	8.9	-2.3%	-3.0%	-0.6%	22.4µM*	0.3%
Cc1sc(NC(=O)C2CCCCC2C(=O)O)c(C(N)=O)c1-c1ccccc1 (stereo not drawn)	-17.9	-8.2%	u	-1.6%	-16.0%	-9.0%
COc1ccc(N2CCN(C(=O)CN3C(=O)CSc4c3c(C)nn4-c3ccccc3)CC2)cc1	x	-2.9%	x	-13.2%	-17.7%	60.4%
O=[N+]([O-])c1ccc(O)c2ncccc12	-1.3	4.8%	-13.3%	3.55µM*	22.4µM*	-4.0%
Cc1csc(NC(=O)CSc2nnc(Cc3cccn3C)n2CCc2ccccc2)n1	-17.1	2.7%	u	u	35.5µM*	u
COc1cccc(NC(=O)Nc2cc(C(=O)NC(C)C)ccc2N2CC3CC(C2)c2cccc(=O)n2C3)c1 (stereo not drawn)	-14.3	-13.4%	3.77µM*	-16.3%	u	10.1%
Cc1ccc(NC2CCCN(C(=O)C3CCCCC3)C2)cc1C (stereo not drawn)	4.4	-2.8%	-8.9%	79.4µM*	-34.9%	11.6%
Cc1c(Cl)cnc(NC(=O)COC(=O)/C=C/c2ccco2)c1Cl	-56.3*	u	-25.6%	50.1µM*	u	-4.2%
CCOC(=O)c1sc(C)c2c1NC1(CCCCC1)NC2=O	x	-9.2%	-5.1%	-3.9%	-17.2%	6.5%
CCc1ccc(NC(=O)CCCc2nnc3n(C(C)CC)c(=O)c4sccc4n23)cc1 (stereo not drawn)	x	-3.3%	x	u	-13.9%	12.8%
COc1ccc(C(=O)Nc2ccc(/C(C)=N/NC(=O)c3ccncc3)cc2)cc1	x	-6.3%	x	50.1µM*	x	x
CC(C)[C@H](NC(=O)OC(C)(C)C)c1nnc(S(=O)(=O)Cc2c(F)cccc2Cl)o1	x	-1.5%	9.47µM*	0.8%	5.1%	47.7%
CC(C)c1ccc(NC(=O)c2cc(S(=O)(=O)N(C)C3CCCCC3)ccc2F)cc1	x	-6.6%	x	-0.2%	-9.2%	40.8%
CCn1c(-c2cc(-c3ccccc3)sc2N)n[nH]c1=S	-10.1	0.5%	-11.8%	-19.6%	-29.0%	27.0%
NS(=O)(=O)c1cc(C(=O)OCC(=O)Nc2ccc3c(c2)OCO3)ccc1Cl	-14.0	0.0%	3.6%	x	-19.2%	1.3%
O=C1/C(=C/c2ccc(O)c(O)c2)Oc2cc(O)ccc21	-63.8*	-16.2%	25.3%	56.2µM*	-29.9%	-4.4%
COCCn1nnnc1C(C(C)C)N1CCN(C(=O)c2ccco2)CC1 (stereo not drawn)	-4.3	1.4%	3.3%	-0.8%	44.7µM*	0.5%
Cc1cc(C)cc(C(=O)NCC(=O)OCC(=O)N(C)c2ccccc2)c1	-6.1	0.1%	23.8µM*	x	50.1µM*	-1.8%
CCc1nnc(NC(=O)C(NC(=O)c2ccccc2Cl)C(C)C)s1 (stereo not drawn)	-5.5	-3.9%	-9.6%	-17.4%	-11.6%	1.9%
SMILES	PI5P4K alpha inh	KAT2A inh	PLK1 PBD block	BAZ2B inh	JMJD2A Tudor	HP1b chromo inh
COc1cc(OC)c(-n2cc(-c3ccc(OC)c(OC)c3)[nH]c2=S)cc1Cl	-8.9	-4.9%	29.9µM*	-24.4%	u	-6.7%
COc1ccc(CNC(=O)[C@H](C)NC(=O)C2CCN(C(=O)[C@@H](N)Cc3ccccc3)CC2)cc1	-3.3	2.7%	-4.4%	-1.4%	-11.6%	24.5%
Cc1ccc(NC(=O)CN2C(=O)N/C(=C/c3ccco3)C2=O)cc1	u	u	-17.1%	-7.5%	-32.6%	5.3%
COc1cc2c(c(OC)c1OC)C(=O)C(=Cc1ccccc1)O2	0.1	x	-4.7%	x	4.8%	61.2%
CCCCC(=O)c1c(O)c2ccccc2oc1=O	3.7	-2.3%	-6.7%	-11.5%	u	18.7%
Nc1ncnc2[nH]c(=S)[nH]c12	u	x	u	x	3.55µM*	u
CSc1ccccc1NC(=O)COC(=O)Cc1ccsc1	7.3	-1.6%	-6.1%	x	4.9%	23.5%
CCCC(=O)Nc1nnc(COC)s1	0.3	-8.2%	-0.3%	6.8%	-0.6%	16.3%
CCOC(=O)C1CCN(C(=O)COC(=O)c2ccc3c(c2)C(=O)N(c2ccc(OCC)cc2)C3=O)CC1	-8.0	-20.4%	-12.3%	3.9%	-18.2%	67.2%
COC(=O)c1ccccc1NC(=S)NC(=O)c1ccccc1	-11.0	-6.7%	26.7µM*	u	-27.1%	-3.3%
CN1CCC(N(C)C(=O)Cc2ccccc2[N+](=O)[O-])CC1	0.4	15.5%	-5.4%	-17.6%	-12.1%	0.9%
COc1ccc(Cn2c(CO)cnc2SCC(=O)Nc2ccc3c(c2)OCCO3)cc1	x	0.9%	x	u	-31.3%	14.1%[57 µM]
COc1ccc(/C=C2\SC(=S)N(CCC(=O)N3CCOCC3)C2=O)cc1	20.4	-2.1%	2.6%	14.2%	-12.9%	4.3%
N#Cc1c(Cl)nc(N/N=C/c2ccccc2)c(Cl)c1Cl	15.8	-4.6%	0.0%	-35.1%	-5.1%	18.8%
O=C(CNC(=O)c1ccc(Cl)cc1)OC(C(=O)Nc1cc(C(F)(F)F)ccc1Cl)c1ccccc1 (stereo not drawn)	x	x	x	x	-7.5%	x
CCC(c1nc2ccccc2[nH]1)N(Cc1cccnc1)C(=O)c1cc(-c2ccccc2)on1 (stereo not drawn)	4.2	x	0.8%	x	x	x
COC(=O)c1cc(=O)n(Cc2ccc3c(c2)OCO3)c(=Nc2ccccc2)s1	3.6	-1.8%	-3.3%	u	u	-16.8%
CCC(C)(C)NC(=O)Cn1c(-c2ccccc2)cc(C(C)=O)c1C	13.2	-1.5%	-1.7%	u	-21.4%	6.0%
COc1ccc(N2CCN(C(=O)c3cc(-c4ccc(F)cc4)[nH]c3C)CC2)cc1	0.3	-2.2%	-6.7%	44.7µM*	44.7µM*	u
